# A selection: hits, their analogues and other compounds. The true share with any hit is near 3.9%.
# BoNT-F LC inh = BoNT/F light chain protease inhibitors, primary screen, biochemical, flow cytometry, MLPCN library; inhibition, % at 10 µM; 360,000 compounds, 0.22% hits; Multiplex microsphere protease cleavage assay; in the data active means inhibition above about 35%, passing the limit was not always enough; inconclusive means no clear call, values can overlap the other calls; further: plate controls were buffer without enzyme for full effect and enzyme alone for no effect
# CCHF vOTU inh = CCHFV vOTU protease inhibitors, primary screen, biochemical, Pep-AMC substrate, fluorescence; Crimean-Congo hemorrhagic fever virus L polyprotein viral ovarian tumor (vOTU) protease …; inhibition, % at 11.5 µM; 370,000 compounds, 0.55% hits; AID 651958, 2012; in the data active means inhibition above about 30%; further: 0% = vehicle wells with enzyme and 100% = no enzyme wells
# BoNT-A LC inh2 = BoNT/A light chain protease inhibitors, primary screen, biochemical, flow cytometry, MLPCN library; 360,000 compounds, 0.17% hits; AID 588499, 2011; inhibition, % at 10 µM; multiplex microsphere protease substrate cleavage; Botulinum neurotoxin type A light chain protease (Clostridium botulinum A str. ATCC 3502); further: plate controls were buffer without enzyme for full effect and enzyme alone for no effect
# Anthrax LF inh2 = Bacillus anthracis LF protease inhibitors, primary screen, biochemical, multiplex microsphere, MLPCN library; multiplex microsphere protease cleavage assay; 360,000 compounds, 0.12% hits; Lethal factor (Bacillus anthracis), P15917; inhibition, % at 10 µM; further: plate controls were buffer without enzyme for full effect and enzyme alone for no effect
# SARS 3CLpro inh = SARS-CoV 3CLpro protease inhibitors, primary screen, biochemical, quenched FRET. Replicase polyprotein 1ab (Severe acute respiratory syndrome coronavirus), P0C6X7. recombinant SARS-CoV 3CLpro, quenched FRET peptide cleavage. inhibition, % at 6 µM. 290,000 compounds, 0.14% hits; in the data active means inhibition above about 12%
# Autofluor counter = flagged as autofluorescent in microsphere protease counterscreen. compound autofluorescence counterscreen, microsphere flow cytometry; stronger effect = higher value. fluorescence intensity (no concentration beside the values). 360,000 compounds, 3.1% hits. AID 624483; in the data active means fluorescence intensity above about 16000; inconclusive means no clear call, values can overlap the other calls
# * hit, by the source's call; u = inconclusive; x = no result shown. Unless noted, no stated cut-off is given here; in the data, active means inhibition above about 30%; inconclusive means no clear call, values can overlap the other calls; inactive means below that.
SMILES,BoNT-F LC inh,CCHF vOTU inh,BoNT-A LC inh2,Anthrax LF inh2,SARS 3CLpro inh,Autofluor counter
CCOC(=O)COc1ccccc1-c1ccno1,-7.5,-6.8,u,-3.3,4.8,21115*
O=C1N(Cc2ccccc2)c2ccccc2C12CCCc1sc(CCc3ccccc3)nc12 (stereo unspecified),x,5.0,x,x,x,x
Cc1ccc(/C=C2\CCC3=C2OC(N)=C(C#N)C3c2ccc(C)cc2)cc1 (stereo unspecified),41.5*,x,6.8,5.5,8.6,10272
Cc1cc(NC(=O)CSc2nnc(CNc3cccc(C(F)(F)F)c3)n2Cc2ccco2)no1,-6.5,1.0,-3.2,-4.0,-2.6,17703*
O=C(c1ccco1)C12CN3CN(CN(C3)C1)C2,2.2,5.5,3.5,-4.4,4.8,21201*
CCCCCn1cc(CCC(=O)Nc2ccc(Oc3cccnc3)cc2)c2ccccc21,x,27.1,x,x,x,x
COCCN1Cc2cc(C(=O)OC)c3c(c2C1=O)c1cc(F)ccc1n3S(=O)(=O)c1cccc(C)c1,x,4.0,x,x,x,x
Cc1ccc(C(=O)Nc2ccc(NC(=O)c3ccccc3Cl)c(C)c2)cc1,6.4,4.1,-0.4,2.1,x,3920
FC(F)(F)c1cccc(Cn2nnnc2-c2cc(Cl)cc(Cl)c2)c1,-3.4,x,u,-1.5,7.7,16997*
CCOc1ccccc1-c1nc(-c2cc3ccc(C)cc3[nH]c2=O)no1,4.6,-4.9,1.5,0.5,0.3,16326*
Cc1cc(S(=O)(=O)NCCN(C)C)c(C)s1,1.0,-2.8,0.3,-0.5,2.8,22830*
O=C(OCc1cn(Cc2cc(F)ccc2F)nn1)N1CCOCC1,x,-1.4,x,x,x,x
O=C(c1ccccc1F)N1CCN(c2ccccc2)CC1,1.1,-8.8,1.7,3.0,1.0,19300*
Cc1cccc(N2CCN(S(=O)(=O)c3ccc4c(c3)n(C)c(=O)c(=O)n4C)CC2C)c1 (stereo unspecified),7.9,1.6,u,-3.8,0.2,19587*
Cc1cc(-c2n[nH]c(=S)n2N=Cc2cccc(OCc3ccccc3)c2)n[nH]1,x,6.4,x,x,x,x
COc1ccc(/C=C(/NC(=O)c2ccccc2)C(=O)NCCCn2ccnc2)cc1OC,4.6,11.4,2.8,1.1,-3.4,4759
COCCNC(=O)c1c(NC(=O)c2ccco2)n(Cc2ccccc2)c2nc3ccccc3nc12,8.3,-58.1,12.3,5.4,-2.7,3129
COc1ccc(-c2noc(CCCC(=O)Nc3ccc(C(N)=O)cc3)n2)cc1OC,-7.4,-1.5,-2.9,-1.0,7.2,4365
N#Cc1c(NC(=O)/C=C/c2ccco2)sc2c1CCCC2,-7.5,10.1,-0.3,-1.3,2.7,2342
CCCCN(CCCC)CCNC(=O)CNC(=O)c1cccs1,2.8,-1.7,4.2,-10.1,1.8,21124*
O=C1NC(=O)N(Cc2ccccc2Cl)C(=O)/C1=C/N1CCOCC1,-2.6,1.1,0.5,-0.8,-2.3,23148*
Cc1ncoc1C(=O)Nc1ccccc1C(N)=O,-1.8,-0.4,-0.4,0.3,-5.3,23428*
CC1=NC2=CC=CC3=NC(C(Cl)(Cl)Cl)=NC(=N1)N23,x,0.7,x,x,x,x
Cc1oc(C2CC2)cc1C(=O)O,-0.6,-2.5,0.8,-1.7,-7.5,19572*
Cc1sc(NC(=O)c2oc3ccccc3c2C)c(C#N)c1C,-8.6,x,-1.4,-5.4,-2.6,11430
SMILES,BoNT-F LC inh,CCHF vOTU inh,BoNT-A LC inh2,Anthrax LF inh2,SARS 3CLpro inh,Autofluor counter
CC(CNC(=O)C1CCCCC1C(=O)O)c1ccccc1 (stereo unspecified),1.8,18.0,1.4,-2.6,4.0,22629*
CC1(C)CC(=O)C2=C(C1)c1c(ccc3ccccc13)NC2c1ccco1 (stereo unspecified),-9.1,-84.8,-1.4,-1.0,-4.2,11570
COc1cccc(NC(=O)COC(=O)c2ccc(S(=O)(=O)NCc3ccco3)cc2)c1,-8.7,-0.2,-3.1,-1.3,4.8,23475*
COc1ccc(CN(C)C(=O)C2CCCN(c3nc4ccccc4o3)C2)cc1 (stereo unspecified),x,7.2,x,x,x,x
CN(C)S(=O)(=O)N(CC(=O)Nc1ccc(F)c(F)c1)c1ccccc1,0.3,-10.1,0.7,-0.8,1.6,19146*
CCc1ccccc1-c1cc(C(C)=O)c2n(c1=O)CCC2,x,0.8,x,x,x,x
CCOc1ccccc1CNC(=O)C1CCC(=O)N1C(C)C (stereo unspecified),6.8,1.0,2.9,0.2,1.9,22457*
Fc1cccc(CNC(=S)OC2CCC23CCC(c2ccccc2)CC3)c1 (stereo unspecified),x,9.1,x,x,x,x
CC(=O)c1cccc(NC(=O)CCN2C(=O)C3C4CCC(C4)C3C2=O)c1 (stereo unspecified),6.6,-9.9,1.3,0.4,2.8,u
CSC(=O)CC(=O)NC(=O)c1ccccc1,-6.3,3.0,-4.2,-2.0,-3.0,25369*
NC(=O)CSc1nnc(-c2ccc3c(c2)OCO3)o1,0.6,7.5,-1.4,-10.9,2.7,3670
Cn1nnc(NC(=O)C(c2ccccc2)c2ccccc2)n1,5.7,19.9,3.2,-4.1,-4.3,14865
COc1cccc(CNC(=O)CCn2c(=O)oc3ccccc32)c1,-4.3,0.7,-3.2,-2.8,-6.6,25239*
Cc1ccc2c(c1)N(CCC(=O)NCc1ccco1)C(=O)CO2,-5.2,4.7,-1.7,-1.0,1.2,22695*
Nc1nc(SCCO)[nH]c(=O)c1NC(=O)c1ccco1,-103.7,8.4,-65.5,-17.3,x,19769*
Cn1sc(NC(=O)c2cccc(Cl)c2)nc1=O,0.6,-6.0,1.6,-1.8,-4.8,22807*
Cc1sc(NC(=S)NC(=O)c2ccccc2)c(C#N)c1C,8.3,6.3,-0.1,1.4,0.7,4166
COC(=O)[C@H](CC(C)C)N1Cc2nnn(CC3CCCCC3)c2-c2cc(F)ccc2S1(=O)=O,x,13.8,x,x,x,x
Cc1cccc(N2CCN(C(=O)CCNC(=O)Cn3ccc4ccccc4c3=O)CC2)c1C,10.1,0.5,u,-18.8,2.9,19164*
O=C(c1ccco1)N(Cc1ccc2c(c1)OCO2)Cc1cc2cc3c(cc2[nH]c1=O)OCO3,1.5,-6.8,-1.1,-10.4,3.6,3345
O=c1[nH]c(N/N=C/c2ccccc2)nc2ccccc12,-3.1,-78.2,-2.0,-4.5,0.2,16682*
COc1ccc(C(C(=O)NC2CCCCC2)N(C(=O)c2sc(C)nc2C)c2ccccc2)cc1 (stereo unspecified),-1.2,1.4,0.2,-2.4,-3.7,2785
O=c1cc[nH]c2cccc(Cc3ccccc3)c12,-2.1,1.4,-1.7,-4.5,-1.3,24296*
c1ccc(-c2nc(NCC3CCCO3)c3oc4ccccc4c3n2)cc1 (stereo unspecified),-1.4,-2.5,u,-2.7,0.7,23676*
COc1ccc(-c2cc(C(=O)Nc3ccccc3SC)no2)cc1OC,-1.2,0.2,1.6,-3.1,-3.6,23175*
